Screens from PubChem.
TbPYK inhibitor: qHTS of Trypanosoma Brucei Inhibitors; 410,000 tested, 0.12% active; Potency, µM (doses to about 76.8 µM), usual class: inhibitors; TbPYK enzyme, Kinase-Glo Plus ATP luminescence, 45 min; also: nearly all actives have a fitted effect of over 50% in size
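Quantitative HTS: titrated library compounds versus trypanosomal pyruvate kinase in TEA buffer (pH 7.2) containing KCl, MgCl2, BSA and Tween-20. Reactions were initiated with ADP, 130 uM final. Kinase-Glo Plus luminescence was read after 45 min at RT.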
LmPK inh: qHTS Assay for Inhibitors of Leishmania Mexicana Pyruvate Kinase (LmPK); purified LmPK, Kinase-Glo ATP luminescence, 1 h; 290,000 tested, 0.37% active; Potency, µM (doses to about 57.5 µM), usual class: inhibitors; Q27686; AID 1721, 2009
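qHTS format; LmPK 0.1 nM; substrates PEP 0.5 mM and ADP 0.1 mM. One-hour room-temperature incubation, then coupled luciferase luminescence; 0.5 nM enzyme wells mark activation.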
Sm TGR inh: qHTS Assay for the Inhibitors of Schistosoma Mansoni Peroxiredoxins; Potency, µM (series often up to 114 µM), actives largely listed as inhibitors; purified TGR, DTNB reduction, TNB absorbance 405 nm; 360,000 tested, 3% active; Schistosoma mansoni thioredoxin glutathione reductase (TGR), Q962Y6; also: nearly all actives have a fitted effect of over 60% in size
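Kinetic colorimetric format: TGR-catalysed, NADPH-driven DTNB reduction monitored via TNB absorbance. Enzyme dispensed at 20 nM; compound exposure 15 min at room temperature before reaction start.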
Cycloheximide cs: Cycloheximide Counterscreen for Small Molecule Inhibitors of Shiga Toxin | 300,000 tested, 12% active | cell reporter, cycloheximide protein synthesis inhibition counterscreen | max response, %; in the data active = max response mostly above about 13%, no sharp cut-off; inactive = mostly below about 14%; also: read at 38.3 µM for the half of the compounds with a filed dose
Shiga toxin inh: A qHTS for Small Molecule Inhibitors of Shiga Toxin; Vero cells, Shiga toxin protein synthesis inhibition reporter; inhibition, % at 38.7 µM; 290,000 tested, 9.2% active; in the data active = inhibition mostly above about 28%, no sharp cut-off; inactive = mostly below about 43%
Giardia FBPA inh: qHTS Assay for Inhibitors of Fructose-1,6-bisphosphate Aldolase from Giardia Lamblia; A8B2U2; purified Giardia FBPA; Potency, µM (series often up to 59.6 µM), most hits filed as inhibitors; 290,000 tested, 0.71% active; AID 2451, 2010; also: nearly all actives have a fitted effect of over 55% in size
Target sequence (A8B2U2 whole entry, looked up): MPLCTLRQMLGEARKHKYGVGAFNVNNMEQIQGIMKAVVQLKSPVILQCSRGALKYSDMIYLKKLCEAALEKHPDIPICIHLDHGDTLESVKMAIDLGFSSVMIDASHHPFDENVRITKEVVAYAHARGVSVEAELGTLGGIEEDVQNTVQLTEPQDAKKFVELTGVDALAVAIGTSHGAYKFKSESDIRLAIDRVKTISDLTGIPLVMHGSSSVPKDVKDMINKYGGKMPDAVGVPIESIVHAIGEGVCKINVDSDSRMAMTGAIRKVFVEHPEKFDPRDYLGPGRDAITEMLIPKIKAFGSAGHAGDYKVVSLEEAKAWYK
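40 nM FBPA preincubated 10 min at RT with compound (up to 57.5 uM final), then substrate plus GAPDH/TPI/NAD/arsenate coupling and diaphorase/resazurin added. Fluorescence read after 20 min at RT, 525/598 nm.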
A number is an active result; i = inactive; ? = inconclusive; nt = no result shown. This is one part of a sample in which hits are shown more often than they occur. Unless noted, calls follow the shape of the dose curve; as a rule, active = well fitted curve in the direction sought with a large enough effect; inconclusive = small, poorly fitted or top-dose-only effect, or another doubt; inactive = no such curve, though single readings can be large; an effect the other way counts as inactive or inconclusive.

SMILES	TbPYK inhibitor	LmPK inh	Sm TGR inh	Cycloheximide cs	Shiga toxin inh	Giardia FBPA inh
COc1ccc(NC(=O)CCNS(=O)(=O)c2ccc(Cl)c([N+](=O)[O-])c2)cc1S(N)(=O)=O	i	i	35µM	i	i	i
Cc1[nH][nH]c(=O)c1C(c1cc([N+](=O)[O-])ccc1O)c1c(C)[nH][nH]c1=O	i	i	i	i	i	?
CN(C)c1cccc(C(=O)NCc2ccc3c(c2)OCO3)c1	i	i	i	32.5	57.1	i
Cc1cc2nn(-c3ccc(Cl)cc3)nc2cc1N	i	i	i	50	113	i
O=C(Cc1cccs1)NC1C(=O)N2C(C(=O)[O-])=C(C[n+]3ccccc3)CSC12 (configuration not stated)	i	nt	nt	nt	nt	?
Cc1ccc(NC(=O)N2CCCCCC2)c(C)c1	i	i	i	50	62	i
Cc1ccc(NC(=S)/C(=C(\[O-])c2ccc(C)c([N+](=O)[O-])c2)[n+]2ccccc2)cc1C	nt	i	i	70	149	i
CCCOc1ccc(C(=O)CCN2CCN(C(=O)OCC)CC2)cc1	i	i	100µM	i	i	i
CCC1(c2ccccc2)SCC(c2ccccc2)=NC1=O (configuration not stated)	i	nt	nt	nt	nt	nt
CCOC(=O)c1ccc2[nH]c(C)c(C)c2c1	i	nt	nt	nt	nt	nt
O=C(CCCc1ccccc1)NCc1cn2ccsc2n1	i	i	i	16.9	i	i
C=CCN(Cc1nc(-c2ccccc2)no1)C(=O)c1ccc2c(c1)OCO2	i	i	i	i	i	i
Cc1nn2c(-c3cccc(NC(=O)CN4CCOCC4)c3)nnc2c2ccccc12	i	nt	nt	nt	nt	nt
Cc1nc(CCNC(=O)CC2C(=O)NCCN2Cc2ccc(F)cc2)sc1C (configuration not stated)	i	i	20µM	i	i	i
Fc1ccccc1-c1cc2ncccc2cn1	i	nt	31.6µM	nt	nt	nt
COc1cccc(C(=O)CCN[C@@H](C)[C@H](O)c2ccccc2)c1	i	nt	nt	nt	nt	nt
Cc1cc(C(=O)CN2C(=O)C3CC=CCC3C2=O)c(C)n1-c1ccccc1 (configuration not stated)	i	i	i	57.8	111.4	i
CCOC(=O)C1=C(CC)OC(N)=C(C#N)C1c1ccc(OC)c(OC)c1OC (configuration not stated)	i	i	?	i	i	?
CC(=O)NCC(=O)OCC(=O)c1ccc2ccccc2c1	i	i	i	i	i	i
COc1ccc(N(CC(=O)NCCSCc2ccco2)S(=O)(=O)c2ccccc2)cc1	i	i	?	i	i	i
COc1ccccc1N1CCN(c2cc(N3CCCC3)nc(C)n2)CC1	i	i	i	i	i	i
CCOC(=O)c1ccccc1NC(=O)CCOc1ccccc1	i	nt	i	nt	nt	nt
O=C(O)C1=C[C@H](c2ccc(Br)cc2)C[C@H](OCc2ccc(CO)cc2)O1	i	i	31.6µM	i	i	i
Cc1noc(NS(=O)(=O)c2ccc(NS(=O)(=O)c3ccc(C(C)(C)C)cc3)cc2)c1C	i	nt	nt	nt	nt	nt
COc1cccc(-c2nc3ccc(C(=O)N4CCCC(O)C4)cc3o2)c1 (configuration not stated)	i	i	i	59	112	nt
CC(=O)N1N=C(c2ccc(C)cc2)CC1c1ccco1 (configuration not stated)	i	i	i	13	i	i
COc1ccccc1OC[C@H](O)COC(N)=O	i	nt	nt	nt	nt	i
COc1ccc(S(=O)(=O)NCCOc2ccc(Cl)cc2)cc1	i	nt	i	nt	nt	nt
O=C1C2C3C=CC(C4CC34)C2C(=O)N1Cc1ccco1 (configuration not stated)	i	i	50µM	i	i	i
